Test systems include NCI-H23 lung; NCI-H226 lung; NCI-H322M lung; HOP-62 NSCLC; NCI-H460 lung; HOP-92 NSCLC; NCI-H522 lung; A549/ATCC NSCLC; 786-0 renal; COLO 205 colon; DU-145 prostate; K-562 leukemia; MALME-3M melanoma; MDA-MB-231 breast; RXF 393 renal; SF-268 CNS; SF-295 CNS; SF-539 CNS; UACC-257 melanoma; M14 melanoma.
What all share (assay): NCI-60 one-dose screen, 48 h (100 = growth as untreated, 0 = no growth, -100 = all killed)
Settings in all cases: 10 µM unless noted

Compounds without any hit were thinned out: in the full panel of roughly 83,000, 20% have a hit.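 96-well plates, one dose, 48 hours. Percent growth reported; active if below 10.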 A number with no mark means an inactive call. Activity calls are given as the source filed them.

`O=C(O)c1cccc(S(=O)(=O)c2ccccc2)c1`: the growth in the assay with NCI-H23 lung is 96.8%; in the assay with NCI-H226 lung, 96.8%; in the assay on NCI-H322M lung, 98.6%; in the assay on HOP-62 NSCLC, 103%; in the assay with NCI-H460 lung, 100%; in the assay on HOP-92 NSCLC, 82.8%. For the same compound, the growth is 93.5% in the assay on NCI-H522 lung; 102% in the assay with A549/ATCC NSCLC; 108% in the assay on 786-0 renal; 104% in the assay on COLO 205 colon; 107% with DU-145 prostate; 107% in the assay with K-562 leukemia. In addition, the growth is 87.7% in the assay with MALME-3M melanoma; 123% in the assay on MDA-MB-231 breast; 101% in the assay with RXF 393 renal; 103% in the assay on SF-268 CNS; 95% in the assay with SF-295 CNS; 98.5% in the assay with SF-539 CNS. Moreover, the results for the growth in the assay on UACC-257 melanoma and in the assay with M14 melanoma were 105% and 95.9%, respectively.
Consider `COc1ccc(/C(Cl)=N/N=C(\Cl)c2cc(OC)c(OC)c(OC)c2)cc1OC(C)=O`, for which the growth in the assay on NCI-H23 lung is 99.2%; with NCI-H226 lung it was 95.3%; in the assay on NCI-H322M lung, 95.1%; in the assay with HOP-62 NSCLC, 87.5%; with NCI-H460 lung, 97.4%; with HOP-92 NSCLC, 77.3%. The growth in the assay on NCI-H522 lung was 50.2%; with A549/ATCC NSCLC, 86.5%; with 786-0 renal it was 102%; in the assay on COLO 205 colon, 98.9%; in the assay on DU-145 prostate, 95.3%; in the assay on K-562 leukemia, 97.3%. For the same compound, the growth with MALME-3M melanoma is 93.6%; with MDA-MB-231 breast it was 97.8%; in the assay with RXF 393 renal it was 101%; in the assay with SF-268 CNS, 95.3%; in the assay on SF-295 CNS, 102%; in the assay on SF-539 CNS it was 93.3%. The values for the growth in the assay with UACC-257 melanoma and in the assay on M14 melanoma were 84.6% and 107%, respectively.
Consider `CC1OC(n2c3ccccc3c3c4c(c5c6ccccc6[nH]c5c32)C(=O)N(CCN[C@@H]2CCC[C@H]2N)C4=O)CC(O)C1O` (some centres not stated), for which the growth is 13.2% in the assay with NCI-H23 lung; 17.4% in the assay on NCI-H226 lung; 25.4% in the assay on NCI-H322M lung; 5.12% (active) with HOP-62 NSCLC; -62% (active) with NCI-H460 lung; 72% with HOP-92 NSCLC. Also, the growth in the assay on NCI-H522 lung was -9.89% (active); in the assay with A549/ATCC NSCLC, 14.1%; with 786-0 renal, 32.2%; in the assay on COLO 205 colon, 1.5% (active); with DU-145 prostate, 31.8%; in the assay on K-562 leukemia, 1.43% (active). The growth in the assay with MALME-3M melanoma is 24.9%; with MDA-MB-231 breast, 16.4%; in the assay with RXF 393 renal, 33.7%; in the assay on SF-268 CNS it was 30.6%; in the assay with SF-295 CNS, 8.14% (active); with SF-539 CNS, 17.8%. The growth with UACC-257 melanoma is 29.8%; with M14 melanoma, 18.7%.
For the compound `O=C(c1cc(-c2ccc(Cl)cc2)nc2ccccc12)N1N=C(c2ccccc2)CC1c1cc(-c2ccccc2)nn1-c1ccccc1` (configuration not stated), the growth with NCI-H23 lung is 72.5%; with NCI-H226 lung, 84.1%; in the assay with NCI-H322M lung, 59.8%; with HOP-62 NSCLC, 74%; in the assay with NCI-H460 lung it was 48.6%; with HOP-92 NSCLC, 85%. In addition, the growth in the assay with NCI-H522 lung is 80.8%; in the assay on A549/ATCC NSCLC it was 80%; in the assay with 786-0 renal it was 90%; in the assay with COLO 205 colon it was 84.9%; in the assay on DU-145 prostate, 82.7%; in the assay on K-562 leukemia it was 63.9%. In addition, the growth was 86.1% in the assay on MALME-3M melanoma; 93.3% in the assay with MDA-MB-231 breast; 62.4% in the assay on SF-268 CNS; 64.8% in the assay on SF-295 CNS; 82.1% in the assay on SF-539 CNS; 95.1% in the assay on UACC-257 melanoma. In addition, in the assay with M14 melanoma, the growth is 65.1%.
Turning to `COc1ccc(-c2cc(-c3nnc(SC/C(=N\O)c4ccccc4)n3-c3ccccc3)c3ccccc3n2)cc1`, the growth with NCI-H23 lung is 94.6%; in the assay with NCI-H226 lung, 96.2%; with NCI-H322M lung, 101%; in the assay on HOP-62 NSCLC, 91.1%; in the assay on NCI-H460 lung, 104%; in the assay with HOP-92 NSCLC it was 94.8%. The growth is 87.2% with NCI-H522 lung; 96.8% in the assay on A549/ATCC NSCLC; 113% in the assay with 786-0 renal; 91.1% with COLO 205 colon; 111% in the assay with DU-145 prostate; 113% in the assay with K-562 leukemia. In addition, the growth was 100% in the assay on MALME-3M melanoma; 103% in the assay with MDA-MB-231 breast; 117% in the assay with RXF 393 renal; 102% in the assay on SF-268 CNS; 104% in the assay with SF-295 CNS; 102% in the assay with SF-539 CNS. The growth in the assay with UACC-257 melanoma was 104%; in the assay with M14 melanoma, 116%.
As to `O=C(NOC1OC(CO)C(O)C(O)C1O)Nc1ccccc1` (configuration not stated), the growth in the assay on NCI-H23 lung was 104%; in the assay with NCI-H226 lung, 90.5%; in the assay on NCI-H322M lung, 101%; in the assay with HOP-62 NSCLC it was 93.2%; with NCI-H460 lung, 103%; in the assay with HOP-92 NSCLC, 91.1%. For the same compound, the growth with NCI-H522 lung was 84.9%; in the assay on A549/ATCC NSCLC, 106%; in the assay on 786-0 renal it was 107%; in the assay with COLO 205 colon it was 95.8%; with DU-145 prostate, 108%; with K-562 leukemia, 69%. Besides, the growth with MALME-3M melanoma is 94.8%; with MDA-MB-231 breast, 99.2%; with SF-268 CNS it was 85.7%; in the assay on SF-295 CNS it was 98.5%; in the assay with SF-539 CNS, 103%; in the assay on UACC-257 melanoma it was 107%. Moreover, the growth in the assay on M14 melanoma is 108%.
As to `COc1ccc(/C=C2\CS(=O)(=O)C/C(=C\c3ccc(OC)cc3)C2=O)cc1`, the growth with NCI-H23 lung was -49.3% (active); in the assay on NCI-H226 lung it was -43.9% (active); in the assay with NCI-H322M lung, 30.9%; in the assay on HOP-62 NSCLC, -67.7% (active); in the assay on NCI-H460 lung it was -52.6% (active); in the assay on HOP-92 NSCLC, -41.3% (active). In addition, the growth is -73.6% (active) with NCI-H522 lung; -56.5% (active) in the assay with A549/ATCC NSCLC; -100% (active) in the assay with 786-0 renal; -70.6% (active) with COLO 205 colon; -44.2% (active) in the assay with DU-145 prostate; -15.4% (active) with K-562 leukemia. The growth in the assay with MALME-3M melanoma is -23% (active); with MDA-MB-231 breast, 8.06% (active); with SF-268 CNS, -24.7% (active); in the assay with SF-295 CNS it was -14.4% (active); in the assay with SF-539 CNS, -54.6% (active); in the assay on UACC-257 melanoma, -80.5% (active). Besides, in the assay with M14 melanoma, the growth is -78.1% (active).
Regarding `COc1cc(Br)c(-c2nc(-c3ccccc3)c(-c3ccccc3)n2Cc2ccccc2)cc1OC`, the growth in the assay with NCI-H23 lung was 46.8%; in the assay with NCI-H226 lung it was 70.4%; with NCI-H322M lung it was 75.1%; in the assay on HOP-62 NSCLC, 91.8%; in the assay on NCI-H460 lung, 48.9%; with HOP-92 NSCLC, 45.7%. In addition, the growth in the assay with NCI-H522 lung was 39.6%; in the assay on A549/ATCC NSCLC, 37%; in the assay on 786-0 renal it was 67.9%; with COLO 205 colon it was 30.2%; in the assay with DU-145 prostate it was 72.6%; in the assay on K-562 leukemia, 31.5%. Besides, the growth is 57.8% with MALME-3M melanoma; 71.2% in the assay with MDA-MB-231 breast; 72.2% with RXF 393 renal; 67.9% with SF-268 CNS; 34.5% with SF-295 CNS; 76% in the assay on SF-539 CNS. Moreover, the growth was 59.2% in the assay with UACC-257 melanoma and 53.1% with M14 melanoma.

These data come from PubChem BioAssay (NCI).
